This is an account of results in ChEMBL document CHEMBL4513216, “Probing the Open Global Health Chemical Diversity Library for Multistage-Active Starting Points for Next-Generation Antimalarials” (ACS Infect Dis, 2020).

In all, about 69,000 compounds went through this assay and about 8,600 (12%) showed an effect of 50% or more. Only a selection was taken, and strong results are over-represented in it overall.

The test system of the test is Plasmodium berghei. The test can be described thus: Screen against P. berghei liver stage (PbLuc), transformed with Luciferase, at 10uM. The conditions noted are these: tested at 10 uM. It is filed as functional, HepG2.
As to `CC(C)(C)CN1CCCC12Cc1ccccc1CNC2=O` (centres undefined), the INHIBITION is on record as 32.5%. As for `CCc1nc(C)c(C(=O)N[C@@H]2c3ccccc3C[C@@H]2O)o1`, the INHIBITION is reported as -5.22%. Consider `FC(F)(F)c1n[nH]c2c1CN(Cc1cn3ccccc3n1)CC2`, for which the INHIBITION worked out at 49.1%. `CCS(=O)(=O)N1CC(=O)N(CCOc2ccccc2)CC(O)C1` (centres undefined): the INHIBITION came out at -10.3%. Take `Cc1noc(C(C)C)c1C(=O)NCC1CCCN1Cc1ccccc1` (centres undefined): the INHIBITION was 24.1%. Next, `COC(=O)c1cccnc1N1CCC(Oc2cccc(F)c2)CC1`: 58.4%; `O=C(Cn1cc(-n2cccc2)cn1)NCC(F)(F)F`: 6.83%; `CCC[C@H]1CN(S(C)(=O)=O)C[C@@H]1NC(=O)Cc1ccc(F)cc1C`: 30.3%. To `Cc1nnc(C(C)NCC2(c3ccc(F)cc3)CCCCC2)o1` (centres undefined) belongs -14.6%; to `CCNc1nc(C)c(C(=O)N(C)Cc2nc(CC)no2)s1`, 20.9%; to `CCc1ncnc2c1CCN(Cc1nccs1)CC2`, -2.41%. Regarding `Cc1nnc([C@@]23CCO[C@@H]2CCN(S(=O)(=O)c2ccccc2)C3)o1`, the INHIBITION came to 61.1%. As to `CN(C)S(=O)(=O)N1C[C@H]2CC[C@@H](C1)N(Cc1ccc3nsnc3c1)C2`, the INHIBITION is 45.1%. With `O=C(NC1CCN(c2ncccn2)CC1)c1cc2c([nH]c1=O)CCC2`, the INHIBITION is on record as -46.5%. Next, `c1cnc(N2CCC3(CCN(CC4CCOCC4)CC3)C2)nc1`: 5.67%. Next, `CO[C@H]1CCN(c2nnc(C)s2)C[C@@H]1Cc1ccccc1`: -13.7%; `COc1ccc(C(=O)NC2CC2)c(OC2CCN(CCCSC)CC2)c1`: 60.3%; `CCNC(=O)c1cnc(Cc2ccc(F)cc2)s1`: 17.4%. To `Cc1nn(C)cc1-c1ccnc(N(C)Cc2ccoc2)n1` belongs 51.8%; to `CCn1cc(C(=O)NCc2ccc3c(c2)OCO3)c(C)n1`, 3.52%. Take `Cn1ccnc1-c1nccn1C[C@@H]1CCCN2CCCC[C@H]12`: the INHIBITION is given as 12%. For `CCN(CC)Cc1ccc(C(=O)NC2CCc3cc(Cl)ccc32)o1` (centres undefined), the INHIBITION amounted to 50.5%. Next, `Cc1ccc(CNCc2nnc3n2CC(C(F)(F)F)CC3)cc1` (centres undefined): 45.1%. Take `Cn1nc(CN2CCCC2)c2c1CN(c1cnccn1)CC2`: the INHIBITION was determined as 54.8%. Regarding `COc1cccc(CN2CCCC3(CCN(C(=O)N4CCCC4)C3)C2)c1` (centres undefined), the INHIBITION was determined as 8.74%. To `N#Cc1cccc(CN2CCCC2c2ccc[nH]2)c1` (centres undefined) belongs 50.7%; to `O=C1N(CC2CC2)CCC12CCN(Cc1ccoc1)CC2`, 11.2%. To `O=C(NC1CCN(c2ncccn2)CC1)c1sccc1C1CC1` belongs 39.7%; to `Cn1ccc(C(=O)Nc2nccn2Cc2ccccc2Cl)cc1=O`, 9.91%. Next, `CCOc1ccc(NC(=O)N(C)Cc2cnn(C)c2)c(C)c1`: 11.9%. As to `CCN(CC)C(=O)CN(C)CCn1nc2ccccn2c1=O`, the INHIBITION is given as -79.8%. As for `CC(=O)Nc1nc(C(=O)N2CCCC(n3ccnc3C)C2)cs1` (centres undefined), the INHIBITION amounted to 0.411%. Turning to `COc1ccc(C(C)NC(=O)Cn2ccc(=O)n(C)c2=O)cc1F` (centres undefined), the INHIBITION is -29.8%. For the compound `Cc1cc(CN2CCOC(CN(C)c3cccnn3)C2)no1` (centres undefined), the INHIBITION is reported as 26.9%. To `CN1CCN(CC2CC2)C(=O)C12CCN(C(=O)CC(F)(F)F)CC2` belongs -14.2%; to `CC(C)c1nn(C)c(N(C)C)c1CNCc1cccc2cccnc12`, 19.283%; to `O=C([C@@H]1COC[C@H]2CN(C3CCCC3)C[C@H]21)N1CCC(F)CC1`, 50.3%. Next, `CC(C)OCCN1CCC(Nc2ccc(C#N)cc2F)CC1`: 27.2%. For `Cc1ccc(C(=O)N2CCCN(C)c3ccc(F)cc32)o1`, the INHIBITION is reported as 16.5%. To `Cn1cnnc1CN1CCC2(CCCN(C3CCCC3)C2=O)C1` (centres undefined) belongs -15.6%; to `COc1ccc(-c2c(C(C)C)nn3c(=N)c(C#N)n[nH]c23)cc1`, 53.1%; to `O=C(CN1CCCS1(=O)=O)Nc1ccc(OC2CCCC2)c(Cl)c1`, -6.94%. To `CC(C)n1cc(C(=O)NCCCc2csc(N)n2)cn1` belongs 69.1%; to `COc1ccc(CC(=O)N2CCCC(Cn3cc(CN)nn3)C2)cc1` (centres undefined), 12.7%; to `CCC[C@H]1CN(CCS(C)(=O)=O)C[C@@H]1NC(=O)c1cccnn1`, -25.2%. Take `CC(=O)N1CC(=O)N(c2ccccc2)CC12CCN(CC1CC1)C2` (centres undefined): the INHIBITION is given as 27.9%. Next, `COCCN1CCN(CCCS(=O)(=O)N(C)C)CC1C` (centres undefined): 66.7%; `c1ccc(-c2cc(CNCCCN3CCCCC3)c3nnnn3c2)cc1`: -38.2%. To `O=C(c1cc(C2CC2)[nH]n1)N1CCN(Cc2ccc3c(c2)OCO3)CC1` belongs 9.54%. Take `Cc1nc(N2CCCC2)nc2c1CCN(C(=O)c1ccoc1C)CC2`: the INHIBITION was 3.17%. Next, `O=C(CN1C(=O)CCNC1=O)N1CCOC(c2ccc(F)cc2)C1` (centres undefined): -141%; `Cc1cc(NC(=O)N2CCOC(C(N)=O)C2)ccc1Br` (centres undefined): -62.8%; `CC(C)c1nnc(CN2CC(n3cccn3)C2)o1`: -145%. Next, `N#Cc1cccnc1OC1CCN(S(=O)(=O)c2c(F)cccc2F)CC1`: 54.6%; `O=C(NCCNc1ncccn1)N1CCN(C2CCCC2)CC1`: 21.6%.

For `CN1CCCC1CNC(=O)CCCOc1cccc(F)c1` (centres undefined), the INHIBITION amounted to 11.5975%. Take `Cc1ccoc1C(=O)N1CCn2cc(CN3CCCC3)nc2C1`: the INHIBITION is reported as 28.7%.

For `Cc1ccsc1CNC(=O)c1ccc(N2CCOC2=O)cc1`, the INHIBITION worked out at 56.8%. Turning to `CCn1cnnc1CNC(=O)c1cc(Cl)c(I)cc1OC`, the INHIBITION was -7.31%.

Consider `CCOCCCNC(=O)C1(C)CCC(=O)N1c1ccccc1F` (centres undefined), for which the INHIBITION stood at 37.4%. Regarding `CC(c1ccncn1)N(C)Cc1cc(O)c2cc(F)ccc2n1` (centres undefined), the INHIBITION came out at 28.3%. `Cc1cccc(C(=O)N2C[C@H](NS(C)(=O)=O)[C@@H]3OCCC[C@@H]32)n1`: the INHIBITION is given as 31.1%. For the compound `c1cc(CN2C[C@@H]3OCCN(CC4CCCO4)[C@@H]3C2)ccn1` (some centres undefined), the INHIBITION was found to be -1.55%. With `CC(=O)N1CCO[C@@H]2CN(C(=O)NCc3cccnc3)CC[C@@H]2C1`, the INHIBITION came out at 12.1%.

As to `Cc1cc(C)c(CNC(=O)C2CCN(c3cnccn3)CC2)c(=O)[nH]1`, the INHIBITION is recorded as 12.255%. Next, `Cc1nonc1NC(=O)CCn1cc(Br)ccc1=O`: 20.3%; `Cc1ccc(S(=O)(=O)NCCc2nnc[nH]2)c2cccnc12`: 33.7%. Next, `CCOCC1CN(Cc2ccc(F)cc2)Cc2nn(C)cc21` (centres undefined): 41.6%. Next, `CNC(=O)CN1CCOCC12CCN(CCc1ccccc1)CC2`: 38.1%; `Cc1c(C2N3CC4(C(C)C)CN2CC(C(C)C)(C3)C4=O)[nH]c(=O)[nH]c1=O` (centres undefined): 54.3%.

Regarding `CCn1ccnc1CN1CCN(CCCS(C)(=O)=O)CC1C` (centres undefined), the INHIBITION came to 8.31%. In the case of `O=C(NCc1ccco1)[C@H]1COC[C@H]2CN(Cc3ccccn3)C[C@H]21`, the INHIBITION is reported as 15.9%.

`COc1cc2nc3n(c(=O)c2cc1OC)CCN(C(=O)C1CC1)CC3`: the INHIBITION is given as 35.2%.

Regarding `CC(CN1CCCCCC1)NCc1nncn1C1CCCCC1` (centres undefined), the INHIBITION is listed as 75.4%. To `CCN(CC1CCCO1)C(=O)Nc1cc(C)ccc1S(C)(=O)=O` (centres undefined) belongs -12.2%; to `c1csc(-c2nc(CN3CCOC(Cn4cncn4)C3)cs2)c1` (centres undefined), 40.9%; to `Cc1ccc(CSc2nc(N)cc(NCCC(=O)N3CCCC3)n2)cc1`, 36.6%. Next, `CN(Cc1ccncc1)C(=O)CCNS(=O)(=O)c1cccnc1`: 20.9%; `CC(c1ccc(F)cc1)N1CCN(Cc2nccn2C)CC1` (centres undefined): 11.9%; `CCc1noc(CS(=O)(=O)C/C=C/c2ccccc2)n1`: 12.4%.

Turning to `Cc1nc(Nc2nnc(C)s2)cc(C2CCCN2C(C)C)n1` (centres undefined), the INHIBITION stood at -15.3%. To `CCc1nc(CN2CCOC(Cn3nc(C)cc3C)C2)no1` (centres undefined) belongs -0.219%; to `Cn1c(C2CCCN2C(=O)CN2CCCC2=O)nc2ccccc21` (centres undefined), 24.7%. As to `CC(=O)N1CCN(CC(C)(O)c2cccc(C(F)(F)F)c2)CC1` (centres undefined), the INHIBITION stood at 33.3%. For `CCc1cc(NCc2ccccc2CN2CCCC2)n2ncnc2n1`, the INHIBITION is recorded as 11.1%. For `c1cncc(OCCCNC2COc3ccccc3C2)c1` (centres undefined), the INHIBITION turned out to be 38.5%. Consider `O=C(c1ccccn1)N1CCn2cnc(COCC3CC3)c2C1`, for which the INHIBITION is listed as 19.7%.

Consider `Cc1nn(C)c2nc(N(CCOc3ccccc3)CC3CCCO3)sc12` (centres undefined), for which the INHIBITION was 85.9%. To `CCCn1cc(-c2cc(-c3cnc(OC)nc3)c(C#N)c(N)n2)c(C)n1` belongs 25.1%; to `CC(C)NC(=O)[C@@H]1C[C@@H]2CCN(Cc3ccoc3)C[C@H]2O1`, 53.9%; to `CNC(=O)C1Cn2ccnc2C2(CCN(Cc3ccncc3)CC2)O1` (centres undefined), 36.9%. For the compound `Cc1ccc(NC2CCCN(CCCc3ccccc3)C2)nn1` (centres undefined), the INHIBITION is given as 35.7%. Next, `CNC(=O)CS(=O)(=O)C1CCN(S(=O)(=O)c2ccccc2Cl)CC1`: 25.8%; `CCN(C)C(=O)c1cccc(S(=O)(=O)NCCc2csc(N)n2)c1`: 48%. Next, `CNC(=O)CN1CCOCC2(CCCN(CCc3ccccc3)C2)C1` (centres undefined): 43.2%. To `Cc1nn(C)c(C)c1C1COCCN1c1ncncc1Br` (centres undefined) belongs 57.7%. Regarding `CC(=O)NCCNC(=O)c1cnc(-c2ccc(C)cc2C)s1`, the INHIBITION is listed as -74.9%. To `Cc1ccc(-c2cc(C3CCNCC3)nc(C)n2)cc1` belongs 6.26%; to `CC(=O)N(C)C1CCN(C(=O)c2cccc3c2ccn3C)CC1`, 9.63%; to `Cc1nc(COC(=O)c2cccc3c2OCCO3)cs1`, 48.8%. To `CC(C)Oc1ccc(C(=O)N2CCCCC2Cn2cccn2)cn1` (centres undefined) belongs -21.645%; to `Cc1cc(C(=O)N2CCCCC2c2nc3cc(F)ccc3[nH]2)no1` (centres undefined), 4.97%. To `O=C1CC2(CCN(c3nccc(-c4cc(C(=O)O)ccn4)n3)CC2)CN1` belongs 64.9%; to `CCn1cc(C(=O)N2CCCC(c3[nH]ncc3S(C)(=O)=O)C2)cn1` (centres undefined), 16.9%; to `COCCOC1CCN(C(C(=O)O)c2c(Cl)cccc2OC)CC1` (centres undefined), 50.3%. Turning to `COC(=O)c1cc(C2CC2)nc2c(Cl)cnn12`, the INHIBITION was 20.9%. On to `CN(C)[C@@H]1CCN(C(=O)NC2CCCC2)[C@H]1Cc1ccncc1`, for which the INHIBITION was 23.3%.

Regarding `Cc1oncc1C(=O)N1CC2CC1(C(=O)N1CCCC1)C2`, the INHIBITION is listed as -15.9%. To `CCN(CC)c1ncc(Cl)c(C(=O)NC2CCc3nccn3C2)n1` (centres undefined) belongs 76.7%. Next, `O=C(NCc1ccc2c(c1)OCO2)c1ccccc1C1CCNC1` (centres undefined): 31%; `COCCC(Cc1cccc(Br)c1)C(N)=O` (centres undefined): 25.3%; `O=C(NCCCn1nc2ccccn2c1=O)NC(C1CC1)C1CC1`: 16.3%. In the case of `CN(C)c1nccc(N(C)Cc2nc3ccccc3n2C)n1`, the INHIBITION came out at 55.5%.

In the case of `Cc1ccc(NC2CCN(C(=O)COCC3CC3)CC2)nn1`, the INHIBITION is recorded as 56.6%. Next, `Cc1nn(C)c2c(=O)n(Cc3ccc(F)cc3)nnc12`: -10.77%; `COc1cccc(C(=O)N2CCc3nc(C4CCCN4)ncc3C2)c1` (centres undefined): 59.3%. To `CCC[C@@H]1CN(c2ncnc3sccc23)C[C@H]1NS(C)(=O)=O` belongs 27.2%; to `CNC(=O)CCc1cc(C2CCCCN2C)nc(C)n1` (centres undefined), -11.3%. As to `Cn1cnc2c(N3CCCC3)nc(C3CCN(CC4CC4)CC3)cc21`, the INHIBITION is recorded as -14.4%.
